Assay results as given in PubChem BioAssay.
Calls of active or inactive are those of the source. Unless noted, no stated cut-off is given here; in the data, active means inhibition above about 33%; inactive means the rest.

Key:
[1] = StAR promoter reporter inhibitors, counter-screen for LRH-1 inverse agonist project, cell-based, luminescence, high throughput (AID 651611; in the data active means inhibition above about 28%); conditions: StAR promoter luciferase reporter counterscreen, at 3.6 µM, active compounds read high
[2] = target: Nuclear receptor subfamily 5 group A member 2 (Homo sapiens) (UniProt O00482); assay: NR5A2 activity suppression in reporter cells – cell-based, luminescence, confirmation (AID 651613; in the data active means inhibition above about 42%;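 further: HEK293T cells co-transfected with LRH-1 and StAR promoter luciferase reporter; 0% = vehicle wells and 100% = parental cells lacking receptor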); conditions: cell-based LRH-1 luciferase reporter, inverse agonism; at 3.6 µM; active compounds read high
Nuclear receptor subfamily 5 group A member 2 (Homo sapiens), sequence (O00482 whole entry, looked up): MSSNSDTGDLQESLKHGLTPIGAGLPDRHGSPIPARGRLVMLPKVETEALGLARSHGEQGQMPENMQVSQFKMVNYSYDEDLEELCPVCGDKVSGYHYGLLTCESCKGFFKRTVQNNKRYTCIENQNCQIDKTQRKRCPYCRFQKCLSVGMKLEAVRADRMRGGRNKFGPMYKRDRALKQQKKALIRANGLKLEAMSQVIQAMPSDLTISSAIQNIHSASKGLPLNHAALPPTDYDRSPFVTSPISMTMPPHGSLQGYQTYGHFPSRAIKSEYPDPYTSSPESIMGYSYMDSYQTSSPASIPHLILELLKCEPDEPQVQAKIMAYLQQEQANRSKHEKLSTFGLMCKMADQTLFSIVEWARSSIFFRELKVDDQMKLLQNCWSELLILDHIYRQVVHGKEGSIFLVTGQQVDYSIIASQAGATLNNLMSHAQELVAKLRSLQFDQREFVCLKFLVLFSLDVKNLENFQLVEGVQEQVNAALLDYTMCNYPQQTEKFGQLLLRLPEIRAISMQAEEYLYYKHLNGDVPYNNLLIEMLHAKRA

[3] = target: Steroidogenic factor 1 (Homo sapiens) (UniProt Q13285); assay: inverse agonism at SF1 nuclear receptor – cell-based, luminescence, high throughput, counter-screen for LRH-1 inverse agonist project (AID 651614; in the data active means inhibition above about 44%;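 further: cells cotransfected with StAR promoter reporter and SF1 expression vector; 0% = vehicle on cells with receptor and 100% = vehicle on cells lacking receptor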); conditions: cell-based SF1 luciferase reporter, at 3.6 µM, active compounds read high
Steroidogenic factor 1 (Homo sapiens), sequence (Q13285 whole entry, looked up, the tested form may be a part): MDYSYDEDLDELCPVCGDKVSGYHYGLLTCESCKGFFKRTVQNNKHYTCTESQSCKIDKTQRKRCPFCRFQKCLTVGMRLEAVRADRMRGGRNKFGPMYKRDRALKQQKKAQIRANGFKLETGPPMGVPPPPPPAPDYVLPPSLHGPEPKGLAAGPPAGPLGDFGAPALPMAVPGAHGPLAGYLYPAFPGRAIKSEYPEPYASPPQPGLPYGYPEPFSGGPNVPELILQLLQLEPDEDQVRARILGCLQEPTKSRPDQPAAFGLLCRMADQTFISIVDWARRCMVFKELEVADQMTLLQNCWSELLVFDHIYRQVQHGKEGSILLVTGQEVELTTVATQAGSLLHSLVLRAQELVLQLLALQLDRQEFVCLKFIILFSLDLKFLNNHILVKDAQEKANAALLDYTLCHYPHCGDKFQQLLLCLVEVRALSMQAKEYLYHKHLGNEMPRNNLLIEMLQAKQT

[4] = compounds suppressing VP16-driven luciferase signal – cell-based, luminescence, high throughput, counter-screen for LRH-1 inverse agonist project (AID 651615); conditions: Gal4-VP16 luciferase reporter cells, at 3.6 µM, active compounds read high

| Compound | inhibition [1] | inhibition [2] | inhibition [3] | inhibition [4] |
| --- | --- | --- | --- | --- |
| C#Cc1cccc(Nc2nc(NCCOC)nc3ccsc23)c1 | 26.9% (inactive) | 47.1% (active) | 57.4% (active) | 5.35% (inactive) |
| CCOC(=O)CCCc1ccc(/C(C)=N/NC(N)=S)cc1 | 21.6% (inactive) | 62.4% (active) | 68.6% (active) | 26.4% (inactive) |
| Cn1cc(Cl)c(C(=O)OCC(=O)Nc2ccc(S(N)(=O)=O)cc2)n1 | 10.9% (inactive) | 55.2% (active) | 50.4% (active) | -12.4% (inactive) |
| CCN(CC)C1=CC(=O)OC12CCCCC2 | 2.42% (inactive) | 51.2% (active) | 48.7% (active) | -9.57% (inactive) |
| COC(=O)c1ccc(NC(=O)CN2CCN(c3ccc(Cl)cc3)CC2)cc1 | -0.66% (inactive) | 52.3% (active) | 45.8% (active) | 2.51% (inactive) |
| O=C(Nc1cccc([N+](=O)[O-])c1)c1ccc([N+](=O)[O-])o1 | 24% (inactive) | 64.7% (active) | 70.5% (active) | -20.3% (inactive) |
| CC(=O)N1CCN(c2ccc(NC(=O)c3cccc([N+](=O)[O-])c3)cc2)CC1 | -1.56% (inactive) | 53.6% (active) | 49.6% (active) | -19.9% (inactive) |
| O=C(Nc1c(F)cccc1F)c1cnc(N2CCN(c3ccccn3)CC2)c2ccccc12 | 41.4% (active) | 41% (inactive) | 35.2% (inactive) | 17.4% (inactive) |
| COc1cc(N)c2ncccc2c1Br | 16.6% (inactive) | 17.8% (inactive) | 26.6% (inactive) | -4.59% (inactive) |
| O=C(NCc1cccnc1)c1ccc([N+](=O)[O-])o1 | 16.3% (inactive) | 62.7% (active) | 63.4% (active) | -3.23% (inactive) |
| O=C(CSc1nc2cccc(F)c2c(=O)n1-c1ccccc1)Nc1ccc2c(c1)CCC2 | 19.2% (inactive) | 57.3% (active) | 57.5% (active) | -5.06% (inactive) |
| CC(Oc1ccc(S(=O)(=O)N2CCCC2)cc1[N+](=O)[O-])C(=O)NC(C)c1ccccc1 (stereo unspecified) | 4.94% (inactive) | 52.3% (active) | 50.8% (active) | 1.83% (inactive) |
| COC(=O)c1ccc(NC(=O)CN2C(=O)CNC2=O)cc1 | 11.5% (inactive) | 62.9% (active) | 50.9% (active) | -6.93% (inactive) |
| COc1ccccc1N1CCN(C(=O)C2c3ccccc3Oc3ccccc32)CC1 | 34.4% (active) | 26% (inactive) | 33.4% (inactive) | 39.4% (active) |
| CCOC(=O)c1cc2sccc2n1CC(=O)Nc1ccc2c(c1)OCCO2 | 7.97% (inactive) | 55.1% (active) | 52.2% (active) | -2.96% (inactive) |
| Cc1nn(C)c(C)c1CN(Cc1nc(CCC(C)C)no1)C(C)C | 20.7% (inactive) | 59.6% (active) | 54.2% (active) | 52.8% (active) |
| O=C(Nc1cc(C(F)(F)F)cc(C(F)(F)F)c1)O[C@@H]1c2ccccc2[C@@H]2Cc3csc[n+]3[C@H]12 | 15.6% (inactive) | 60% (active) | 58.4% (active) | 4.96% (inactive) |
| CCOC(=O)c1c(N)n(CCOC(=O)c2cccs2)c2nc3ccccc3nc12 | 0.69% (inactive) | 21.6% (inactive) | 23.7% (inactive) | -11.6% (inactive) |
| O=[N+]([O-])c1cccc(-c2ccc(/C=N/NC(=S)NCc3ccco3)o2)c1 | 10.6% (inactive) | 48.5% (active) | 51.2% (active) | -3.67% (inactive) |
| CC(C)=NOc1cc(NC(=O)CCl)cc([N+](=O)[O-])c1 | 37.5% (active) | 56.3% (active) | 56.4% (active) | 13% (inactive) |
| CCOc1ccc(Br)cc1C1=NN(C(C)=O)C(c2ccc([N+](=O)[O-])s2)O1 (stereo unspecified) | 17.9% (inactive) | 66.8% (active) | 63.2% (active) | -1.66% (inactive) |
| c1ccc(-c2nc(NCC3CCCO3)c3oc4ccccc4c3n2)cc1 (stereo unspecified) | -0.47% (inactive) | 38.2% (inactive) | 39.8% (inactive) | -17.1% (inactive) |
| COc1ccc(/C=C2/CSC/C(=C/c3ccc(OC)c(OC)c3)C2=O)cc1OC | -4.62% (inactive) | 74.5% (active) | 74.9% (active) | 76.8% (active) |
| CCCCOc1ccc(Br)cc1CSC(=N)N | 16.4% (inactive) | 103% (active) | 62.3% (active) | 83.2% (active) |
| Cc1nn(CC(=O)Nc2ccc3c(c2)OCCO3)c(C)c1[N+](=O)[O-] | 11.2% (inactive) | 62.3% (active) | 51.6% (active) | 10.4% (inactive) |

| Compound | inhibition [1] | inhibition [2] | inhibition [3] | inhibition [4] |
| --- | --- | --- | --- | --- |
| COc1cc2c(cc1OC)CN(C(=O)c1ccc([N+](=O)[O-])o1)CC2 | 12.4% (inactive) | 65.1% (active) | 64.4% (active) | 7.13% (inactive) |
| COc1ccc(NC(=O)CSC2=NCCN2)cc1 | -2.78% (inactive) | 31.3% (inactive) | 15.1% (inactive) | -3.5% (inactive) |
| Nc1cccc2nc3ccccc3cc12 | 21.7% (inactive) | 104% (active) | 55.1% (active) | 92.2% (active) |
| O=[N+]([O-])c1ccc(N2CCN(Cc3ccccc3)CC2)c2c1no[n+]2[O-] | 63.5% (active) | 57.3% (active) | 63.1% (active) | 25.3% (inactive) |
| CC(=O)N1CCc2c(sc(NC(=O)Cc3ccccc3)c2C#N)C1 | 18.4% (inactive) | 64% (active) | 57.4% (active) | -30.8% (inactive) |
| CS(=O)(=O)N1CCN(c2ccc(NC(=O)CSc3nnc(-c4ccco4)o3)cc2)CC1 | 4.74% (inactive) | 54% (active) | 54.1% (active) | -2.76% (inactive) |
| CCOc1ccc(Br)cc1/C(C)=N\NC1=NCCN1 | 1.83% (inactive) | 36.8% (inactive) | 36.7% (inactive) | 33.2% (active) |
| Cc1cc2oc(=O)cc(-c3ccccc3)c2c(C)c1-c1ccc(C#N)cc1 | 4.09% (inactive) | 69% (active) | 62.7% (active) | 13.8% (inactive) |
| Cc1onc(NC(=O)c2ccc([N+](=O)[O-])o2)c1Br | 4.26% (inactive) | 64.9% (active) | 58.4% (active) | -9.49% (inactive) |
| O=C(Nc1nc(-c2ccccn2)cs1)c1ccc([N+](=O)[O-])o1 | 32% (active) | 69.5% (active) | 77.7% (active) | 16.4% (inactive) |
| O=C(c1ccc([N+](=O)[O-])o1)N1CCN(c2nc3c(F)cc(F)cc3s2)CC1 | -14.9% (inactive) | 60.2% (active) | 60.4% (active) | -0.11% (inactive) |
| CN(C)c1ccc(C(=O)OCC(=O)Nc2ccc(N3CCOCC3)cc2)cc1 | -5.42% (inactive) | 62% (active) | 55.8% (active) | -6.21% (inactive) |
| Cc1c(OCC(=O)NCCCN2CCOCC2)ccc2c(-c3ccccc3)cc(=O)oc12 | 2.78% (inactive) | 37.8% (inactive) | 36.5% (inactive) | 5.76% (inactive) |
| C=CC[n+]1c(/C=C2\C=Cc3cc(C)ccc3N2CC)ccc2ccccc21 | 80.6% (active) | 110% (active) | 95.5% (active) | 95.8% (active) |
| CSc1ccc(COC(=O)c2cc([N+](=O)[O-])ccc2N2CCOCC2)cc1 | 61.7% (active) | 57.5% (active) | 65.8% (active) | 36.6% (active) |
| O=C(COC(=O)C1CC1)NCCc1ccc(Cl)cc1 | 4.21% (inactive) | 45.3% (active) | 39.1% (inactive) | -2.95% (inactive) |
| COc1cccc(C(C)(O)c2nc(-c3ccoc3)cs2)c1 (stereo unspecified) | -0.36% (inactive) | 30.2% (inactive) | 21.5% (inactive) | -0.14% (inactive) |
| COc1cc(/C=N/NC(N)=S)ccc1OCC(=O)Nc1ccc(C)cc1 | -3.71% (inactive) | 48.1% (active) | 60% (active) | -1.66% (inactive) |
| COC(=O)CC1(C(=O)OC)Oc2ccc(Br)cc2C(=O)N1c1cc(Cl)c(Cl)cc1Cl (stereo unspecified) | 12.1% (inactive) | 58.5% (active) | 48.2% (active) | 20.2% (inactive) |
| O=C(N/N=C/c1ccc([N+](=O)[O-])s1)c1ccccc1Br | 40.1% (active) | 57.5% (active) | 65.3% (active) | 14% (inactive) |
| CCCc1nc(SCC(=O)c2ccc(F)cc2)c2ccccc2n1 | 5.26% (inactive) | 46.9% (active) | 55.7% (active) | -0.25% (inactive) |
| Cc1cccnc1NC(=O)c1ccc([N+](=O)[O-])o1 | 12.3% (inactive) | 52.7% (active) | 57.8% (active) | 1.88% (inactive) |
| CCCc1cc(=O)oc2cc(OCC(=O)N3CCN(C(=O)C4COc5ccccc5O4)CC3)ccc12 (stereo unspecified) | 8.6% (inactive) | 63.4% (active) | 55.5% (active) | 3.04% (inactive) |
| C=CCNC(=S)N/N=C/c1ccc(N(CC)Cc2ccccc2)cc1 | 11.4% (inactive) | 38.4% (inactive) | 24.4% (inactive) | 6.68% (inactive) |
